Assay results as given in PubChem BioAssay (NCI).
Values joined by “and” are separate entries in the source; they are usually repeats but may differ in a detail not shown here. Equal entries are not always repeated. Compounds without any hit were thinned out: in the full panel of roughly 79,000, 15% have a hit. Unmarked numbers belong to inactive results. Active and inactive are the calls of the source. Rule as the data show it: active = growth inhibition above about 70%; inactive = the rest. Where a SMILES comes first, the peptide text is derived from it. The star is where a group is joined. Boc = CC(C)(C)OC(=O)*; OBn = c1ccc(CO*)cc1

What was measured:
[1] = NCI Yeast Anticancer Drug Screen. Data for the rad50 strain (AID 155);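 also: 0% = growth of vehicle-only cultures of the same strain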; conditions: S. cerevisiae rad50 strain growth inhibition, hits give high values; at 50.0 µM unless noted
Procedure, shortened: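 Relative growth inhibition (compound vs vehicle) was measured in yeast with a defined repair-gene alteration.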

[2] = NCI Yeast Anticancer Drug Screen. Data for the mec2-1 strain (AID 157); conditions: S. cerevisiae mec2-1 strain, hits give high values; at 50.0 µM unless noted
Procedure, shortened: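 mec2-1 yeast strain, carrying an alteration in DNA damage repair or cell cycle control, was exposed to compounds; growth inhibition was measured relative to vehicle-treated controls.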

[3] = NCI Yeast Anticancer Drug Screen. Data for the sgs1 mgt1 strain (AID 161);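 also: 0% = growth of cultures given vehicle only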; conditions: S. cerevisiae sgs1 mgt1 strain, hits give high values; at 50.0 µM unless noted
Procedure, shortened: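 Yeast cells carrying a defined DNA-repair defect were exposed to test compounds. Growth inhibition was measured relative to vehicle-treated controls.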

[4] = NCI Yeast Anticancer Drug Screen. Data for the cln2 rad14 strain (AID 165);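 also: 0% = growth equal to vehicle treated cultures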; conditions: S. cerevisiae cln2 rad14 strain, hits give high values; at 50.0 µM unless noted
Procedure, shortened: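 Yeast carrying cln2 and rad14 alterations (cell cycle control and DNA damage repair) were exposed to compounds. Growth inhibition was measured against vehicle-treated controls.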

[5] = NCI Yeast Anticancer Drug Screen. Data for the bub3 strain (AID 167); conditions: S. cerevisiae bub3 mutant strain, hits give high values; at 50.0 µM unless noted
Procedure, shortened: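 Screening used yeast with an engineered genetic alteration affecting cell cycle control. Compound-exposed cultures were compared with vehicle cultures, and reduced growth was taken as inhibition.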

[6] = NCI Yeast Anticancer Drug Screen. Data for the mlh1 rad18 strain (AID 175); conditions: S. cerevisiae mlh1 rad18 strain growth inhibition, hits give high values; at 50.0 µM unless noted
Procedure, shortened: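 Growth inhibition of the yeast strain was measured after compound exposure and expressed relative to vehicle-treated controls. The strain carries defined defects in DNA damage repair.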

COc1ccc(C(=O)CCC(=O)O)c(O)c1
growth inhibition [1]: -3.25%
growth inhibition [2]: 1.35%
growth inhibition [3]: -12.6%
growth inhibition [4]: -11.1%
growth inhibition [5]: -4.15%
growth inhibition [6]: -11.3%

CC(=O)OCC(C)(O)C#N (centres undefined)
growth inhibition [1]: -19.8%
growth inhibition [2]: -0.2%
growth inhibition [3]: 11.3%
growth inhibition [4]: 4.05%
growth inhibition [5]: -5.35%
growth inhibition [6]: -22.6%

CC(=O)OC1CC2C3CCc4cc(O)ccc4C3CCC2(C)C1 (centres undefined)
growth inhibition [1]: 22.4%
growth inhibition [2]: -15.8%
growth inhibition [3]: -8%
growth inhibition [4]: 6.7%
growth inhibition [5]: -0.05%
growth inhibition [6]: 3.2%

CCOC=Nc1ccc(-n2cnc3c(Cl)ncnc32)cc1C
growth inhibition [1]: 1.1%
growth inhibition [2]: -4.45%
growth inhibition [3]: -16.6%
growth inhibition [4]: -6.2%
growth inhibition [5]: -1%
growth inhibition [6]: -17.2%

O=S1(=O)C(c2cccc(F)c2)=C(O)c2cc3ccccc3nc21
growth inhibition [1]: 15.8%
growth inhibition [2]: 5.45%
growth inhibition [3]: 11.6%
growth inhibition [4]: -20.6%
growth inhibition [5]: -23.8%
growth inhibition [6]: 9.45%

Nc1ncnc2c1nc(Cl)n2C1OC2COP(=O)(O)OC2C1O (centres undefined)
growth inhibition [1]: -15.9% and -13.3%
growth inhibition [2]: -8.05% and 3.45%
growth inhibition [3]: -20.7% and -0.55%
growth inhibition [4]: -9.25% and -40.8%
growth inhibition [5]: -27.1% and -41.8%
growth inhibition [6]: -13.8% and -10.6%

Cc1cc(Cl)ccc1NC(=O)C(=O)Cc1ccc([N+](=O)[O-])c([N+](=O)[O-])c1CC(=O)C(=O)Nc1ccc(Cl)cc1C
growth inhibition [1]: -10.6%
growth inhibition [2]: -30.4%
growth inhibition [3]: -13.6%
growth inhibition [4]: -7.8%
growth inhibition [5]: 18.6%
growth inhibition [6]: 7%

CCC(C)(C)c1ccc(C(=O)OC)o1
growth inhibition [1]: 4.1%
growth inhibition [2]: 16.2%
growth inhibition [3]: -5.55%
growth inhibition [4]: -13.3%
growth inhibition [5]: -7.3%
growth inhibition [6]: -13.8%

O=C(C(=C(I)I)c1ccccc1)c1ccccc1
growth inhibition [1]: 7.7%
growth inhibition [2]: -7.95%
growth inhibition [3]: 25.1%
growth inhibition [4]: -13.7%
growth inhibition [5]: 13.6%
growth inhibition [6]: -75.4%

CNC(=O)OCc1c(COC(=O)NC)c(C)n(-c2ccc(Cl)cc2)c1C
growth inhibition [1]: 38.8%
growth inhibition [2]: 40.4%
growth inhibition [3]: 83.2% (active)
growth inhibition [4]: 24.6%
growth inhibition [5]: 84.5% (active)
growth inhibition [6]: 91.3% (active)

CN(C(=O)c1ccc([N+](=O)[O-])cc1)C(c1ccco1)P(=O)(c1ccccc1)c1ccccc1 (centres undefined)
growth inhibition [1]: 71.1% (active)
growth inhibition [2]: 36.4%
growth inhibition [3]: 56.5%
growth inhibition [4]: 0.4%
growth inhibition [5]: 46.2%
growth inhibition [6]: 26.4%

Cc1cc(OC(=O)c2c(-c3c(Cl)cccc3Cl)noc2C)n(-c2ccc(NC(=O)c3c(-c4c(Cl)cccc4Cl)noc3C)cc2)n1
growth inhibition [1]: 36.8%
growth inhibition [2]: 24.8%
growth inhibition [3]: 19.7%
growth inhibition [4]: 13%
growth inhibition [5]: 28.1%
growth inhibition [6]: 25.9%

c1ccc(NN(Cc2cnccn2)c2ccccc2)cc1
growth inhibition [1]: 9.75%
growth inhibition [2]: -2.65%
growth inhibition [3]: -24.9%
growth inhibition [4]: -29.9%
growth inhibition [5]: -56.5%
growth inhibition [6]: -12%

CC1CCCCN1C(=O)Nc1ccc(Cl)cc1[N+](=O)[O-] (centres undefined)
growth inhibition [1]: 9.3%
growth inhibition [2]: 44.2%
growth inhibition [3]: 29.6%
growth inhibition [4]: -15.6%
growth inhibition [5]: 64.3%
growth inhibition [6]: 42.4%

CN1C=C(C(N)=O)Cc2ccsc21
growth inhibition [1]: 10.7%
growth inhibition [2]: -10.8%
growth inhibition [3]: -15.8%
growth inhibition [4]: -8.95%
growth inhibition [5]: -17.1%
growth inhibition [6]: -18.5%

CCOC(=O)C/C(=N\NC(=O)c1ccccc1O)C(=O)OCC
growth inhibition [1]: 5.8%
growth inhibition [2]: 1.95%
growth inhibition [3]: 5.85%
growth inhibition [4]: 0.9%
growth inhibition [5]: 3.3%
growth inhibition [6]: 29.9%

Cc1ncc(CO)c(CO)c1O
growth inhibition [1]: 3.05% and -8.25%
growth inhibition [2]: -2.95% and -14%
growth inhibition [3]: -4.2%
growth inhibition [4]: 2.4%
growth inhibition [5]: 7%
growth inhibition [6]: 45.8% and -5.65%

CCCCCCCCCCCC(=O)NC(=S)Nc1cccc(O)c1
growth inhibition [1]: 84.3% (active)
growth inhibition [2]: 63.8%
growth inhibition [3]: 74.4% (active)
growth inhibition [4]: 90.3% (active)
growth inhibition [5]: 93% (active)
growth inhibition [6]: 81.4% (active)

CCOc1ccc(N2C(=O)/C(=C/c3ccc(N(CCC#N)CCC#N)cc3)N=C2c2cc([N+](=O)[O-])ccc2Cl)cc1
growth inhibition [1]: 5.85%
growth inhibition [2]: -1.15%
growth inhibition [3]: -9.8%
growth inhibition [4]: 17.8%
growth inhibition [5]: 9.3%
growth inhibition [6]: -6.6%

O=S(=O)(NCCSSCCNS(=O)(=O)c1ccccc1)c1ccccc1
growth inhibition [1]: 45%
growth inhibition [2]: 17.5%
growth inhibition [3]: 51.6%
growth inhibition [4]: 16.6%
growth inhibition [5]: 23.6%
growth inhibition [6]: 34.7%

CC(=O)c1cccc(OC(=O)Nc2ccccc2)c1
growth inhibition [1]: 6.45%
growth inhibition [2]: -10.2%
growth inhibition [3]: 2.5%
growth inhibition [4]: 4.3%
growth inhibition [5]: -1.45%
growth inhibition [6]: 22.4%

COc1cccc(C2SCC(=O)N2c2ccc(-n3c(-c4ccccc4)nc4ccccc4c3=O)cc2)c1OC (centres undefined)
growth inhibition [1]: 11.9%
growth inhibition [2]: 26.4%
growth inhibition [3]: 0.9%
growth inhibition [4]: -9.7%
growth inhibition [5]: 22.4%
growth inhibition [6]: 26.9%

Cc1nc2cccc3ccc4c5ccccc5cc1c4c32
growth inhibition [1]: 70% (active)
growth inhibition [2]: 15.2%
growth inhibition [3]: -25%
growth inhibition [4]: 0.9%
growth inhibition [5]: 21.6%
growth inhibition [6]: 49.3%

Cc1ccnc(NC#N)n1
growth inhibition [1]: 14.8%
growth inhibition [2]: 13.6%
growth inhibition [3]: 21.6%
growth inhibition [4]: 19.1%
growth inhibition [5]: 19.4%
growth inhibition [6]: 14.8%

CC1=NN(C(=O)c2ccccc2O)C(=O)/C1=C/c1ccccc1O
growth inhibition [1]: -29.1%
growth inhibition [2]: -11.8%
growth inhibition [3]: -14.8%
growth inhibition [4]: -9.7%
growth inhibition [5]: -39.5%
growth inhibition [6]: -24.6%

C[n+]1c(SCC(=O)O)sc2ccccc21
growth inhibition [1]: -28.8% and 1.2%
growth inhibition [2]: -46.3% and 10.1%
growth inhibition [3]: 3.7% and 19.6%
growth inhibition [4]: 14.9% and 6.5%
growth inhibition [5]: -26.6% and 34.2%
growth inhibition [6]: 5.7% and 22.9%

O=C1NC(N/N=C\C(O)C(O)C(O)CO)=N/C1=C/c1ccccc1 (centres undefined)
growth inhibition [1]: 16.4% and 33.9%
growth inhibition [2]: 18.7% and 29.6%
growth inhibition [3]: 3.75% and 32.5%
growth inhibition [4]: 16.8% and 16.1%
growth inhibition [5]: 12.2% and 32.3%
growth inhibition [6]: -9.35% and -5.7%

CC(C)COC(=O)c1ccccc1
growth inhibition [1]: 35%
growth inhibition [2]: 7.95%
growth inhibition [3]: 20.1%
growth inhibition [4]: -18.4%
growth inhibition [5]: -9.6%
growth inhibition [6]: 3.6%

NC1=NCC(CN2CCCCC2)O1 (centres undefined)
growth inhibition [1]: 7.1%
growth inhibition [2]: 1.8%
growth inhibition [3]: -4.05%
growth inhibition [4]: -2.4%
growth inhibition [5]: -8.3%
growth inhibition [6]: 5.9%

CC(C)CC(NC(=O)C(Cc1ccccc1)NC(=O)C(Cc1ccccc1)NC(=O)OC(C)(C)C)C(=O)OCc1ccccc1 (stereo not drawn) (Boc-Phe-Phe-Leu-OBn; configuration not given here)
growth inhibition [1]: -3.15%
growth inhibition [2]: -10.3%
growth inhibition [3]: -5.95%
growth inhibition [4]: -7.2%
growth inhibition [5]: 0.95%
growth inhibition [6]: 5.95%

CCCCCCCCCCCCCCCCCCCCCCCCCCO
growth inhibition [1]: -16.2%
growth inhibition [2]: -10.4%
growth inhibition [3]: -13.8%
growth inhibition [4]: -8.85%
growth inhibition [5]: -1.3%
growth inhibition [6]: -7.25%

COC1=CC(=O)CC(C)C12Oc1c(Cl)c(OC)cc(OC)c1C2=O (centres undefined)
growth inhibition [1]: 2%
growth inhibition [2]: -14.5%
growth inhibition [3]: 20%
growth inhibition [4]: 13.4%
growth inhibition [5]: 67.1%
growth inhibition [6]: 17.9%

COc1ccc(N(C(=O)NCCO)c2ccccc2)cc1
growth inhibition [1]: -3.75%
growth inhibition [2]: -15.8%
growth inhibition [3]: 14.9%
growth inhibition [4]: 14.6%
growth inhibition [5]: -2.3%
growth inhibition [6]: 26.7%

CC1C=NNC1=O (centres undefined)
growth inhibition [1]: 19.9%
growth inhibition [2]: -30.8%
growth inhibition [3]: 23.5%
growth inhibition [4]: 3.4%
growth inhibition [5]: -0.05%
growth inhibition [6]: 4.5%

CCN(CC)CCN(CC)C(=S)Nc1ccccc1
growth inhibition [1]: 1.75%
growth inhibition [2]: 21.2%
growth inhibition [3]: 23.2%
growth inhibition [4]: -4.65%
growth inhibition [5]: 2%
growth inhibition [6]: 12.2%

CCOC(CC(=O)NCCNC(C)=O)OCC
growth inhibition [1]: 38%
growth inhibition [2]: 4.6%
growth inhibition [3]: 7.2%
growth inhibition [4]: 2.05%
growth inhibition [5]: 18.4%
growth inhibition [6]: 43.1%

Clc1ccccc1Nc1nc(Nc2ccccc2Cl)nc(Nc2ccccc2Cl)n1
growth inhibition [1]: 21.1%
growth inhibition [2]: 19.4%
growth inhibition [3]: 21.6%
growth inhibition [4]: 37.9%
growth inhibition [5]: 7.3%
growth inhibition [6]: 5.95%

Cc1cc(C)nc(NS(=O)(=O)c2ccc(Nc3c4ccccc4nc4c(C(=O)Nc5ccc(S(=O)(=O)Nc6cc(C)on6)cc5)ccc(Cl)c34)cc2)n1
growth inhibition [1]: 32.9%
growth inhibition [2]: 45.1%
growth inhibition [3]: 23.1%
growth inhibition [4]: 42.2%
growth inhibition [5]: 18.9%
growth inhibition [6]: 41.5%

CS(=O)(=O)OC1Cc2ccccc2C1
growth inhibition [1]: 12.6%
growth inhibition [2]: -0.3%
growth inhibition [3]: -2.35%
growth inhibition [4]: -6.1%
growth inhibition [5]: -5%
growth inhibition [6]: 9.9%
